Experimental data published in PMC4336329 (PLoS ONE, 2015).
Hit rate of the full screen: of about 310,000 compounds, about 14,000 (4.5%) showed an effect of 50% or more. The effect is printed as a negative number. Shown is part of a subset that was picked to be rich in strong results.

These molecules were tested against human ether-à-go-go-related gene (hERG) potassium channel (human, UniProt Q12809) (assay: primary screen, population patch clamp on CHO cells stably expressing hERG; higher = less effect of the substance).
Sequence of human ether-à-go-go-related gene (hERG) potassium channel (Q12809 whole entry, looked up): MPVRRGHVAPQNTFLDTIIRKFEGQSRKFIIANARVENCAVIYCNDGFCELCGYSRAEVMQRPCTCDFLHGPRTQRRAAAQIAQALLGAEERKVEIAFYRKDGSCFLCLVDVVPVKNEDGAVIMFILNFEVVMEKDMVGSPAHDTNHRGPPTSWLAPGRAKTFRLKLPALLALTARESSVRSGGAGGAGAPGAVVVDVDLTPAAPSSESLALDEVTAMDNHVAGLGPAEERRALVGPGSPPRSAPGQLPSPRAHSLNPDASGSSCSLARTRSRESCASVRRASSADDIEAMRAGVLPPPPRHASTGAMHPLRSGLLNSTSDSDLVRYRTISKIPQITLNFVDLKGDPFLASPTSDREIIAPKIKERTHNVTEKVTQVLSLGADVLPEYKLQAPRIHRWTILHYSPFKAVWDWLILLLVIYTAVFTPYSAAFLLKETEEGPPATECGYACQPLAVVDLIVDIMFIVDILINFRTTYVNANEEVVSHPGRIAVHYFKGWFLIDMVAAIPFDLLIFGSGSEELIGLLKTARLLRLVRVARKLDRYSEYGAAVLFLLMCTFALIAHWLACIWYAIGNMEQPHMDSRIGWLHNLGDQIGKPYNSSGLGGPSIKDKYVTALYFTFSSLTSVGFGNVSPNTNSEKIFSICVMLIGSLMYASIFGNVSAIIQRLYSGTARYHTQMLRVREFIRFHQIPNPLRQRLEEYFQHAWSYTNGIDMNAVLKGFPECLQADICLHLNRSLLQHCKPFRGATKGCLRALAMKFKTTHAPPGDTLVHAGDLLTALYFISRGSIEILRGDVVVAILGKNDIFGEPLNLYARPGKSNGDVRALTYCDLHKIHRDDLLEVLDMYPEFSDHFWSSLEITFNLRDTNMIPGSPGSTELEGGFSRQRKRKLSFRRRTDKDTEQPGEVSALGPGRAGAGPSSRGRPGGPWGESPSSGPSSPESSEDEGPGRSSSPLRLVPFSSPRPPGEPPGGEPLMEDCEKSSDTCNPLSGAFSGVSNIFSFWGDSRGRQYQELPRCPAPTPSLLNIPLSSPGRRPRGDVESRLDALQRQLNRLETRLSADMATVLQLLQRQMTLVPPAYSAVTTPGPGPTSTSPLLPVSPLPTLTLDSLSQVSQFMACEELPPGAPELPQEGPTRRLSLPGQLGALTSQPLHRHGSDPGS
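Further: peak tail current of the secondary pulse compared with the same well before compound.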

Row | Compound | hERG current change (%, negative = inhibition) at 10uM [%]
1 | Cc1cc(S(=O)(=O)NCCCN2CCOCC2)c(Cl)cc1Cl | -13.1
2 | CCN(CC)C(=O)c1cc2c(=O)c3cc(Cl)ccc3oc2nc1C | -66.1
3 | Cc1nc(SCC(=O)NC2CCCC2)[nH]c(=O)c1Cc1ccccc1 | 7.93
4 | O=C(NCCO)c1ccc(-c2nnc(Nc3ccc(O)cc3)c3ccccc23)cc1 | 16.8
5 | CCOc1ccc2oc(=O)cc(CN3CCN(Cc4ccccc4)CC3)c2c1 | -56.7
6 | CCc1cc2cccc(C)c2nc1SCC(=O)NNC(=O)c1ccco1 | -0.00372
7 | COc1cccc(NC(=S)N(CCCN2CCOCC2)C(C)c2cc3ccccc3o2)c1 (centres unmarked) | -44
8 | CCc1ccc(-c2cc(C)no2)cc1S(=O)(=O)N1CCC(C)CC1 | -15.8
9 | Cc1ccc(C)c(S(=O)(=O)N2CCCC2CNC(=O)c2ccc([N+](=O)[O-])cc2)c1 (centres unmarked) | -81.8
10 | CCN(CC)C(=O)c1csc(Nc2cccc3ccccc23)n1 | -16.9
11 | Cc1cc(C)cc(NC(=O)C2CCN(C(=O)[C@@H]3Cc4ccccc4CN3)CC2)c1 | -67.7
12 | Cc1cc(=O)oc(C)c1C(=O)Nc1ccc2nsnc2c1 | 9.45
13 | Cc1ccccc1N(C(=O)c1csnn1)C(C(=O)NC1CCCCC1)c1ccncc1 (centres unmarked) | 10.7
14 | CCn1c(/C=C/N(C(C)=O)c2ccccc2)[n+](CC)c2ccc(Cl)cc21.[I-] | 2.3
15 | O=C(CN1CCN(Cc2ccccc2Cl)CC1)N/N=C/c1ccco1 | -21.8
16 | COc1cc2c(cc1OC)-c1cc(Nc3ccc(C)cc3)nc(=O)n1CC2 | -8.97
17 | Cc1ccc(-c2csc(NC(=O)C3=NN(c4ccccc4)C(=O)CC3)n2)cc1 | 3.35
18 | O=C(CSc1nnc(-c2ccncc2)n1-c1ccccc1)NC1CC1 | 4.69
19 | N#Cc1cnn2c(-c3cccc(C(F)(F)F)c3)ccnc12 | -52.8
20 | COc1ccc(-n2c(SCc3nnc(-c4ccccc4)o3)nnc2-c2ccccc2)cc1 | -29.5
21 | CC(C)Cn1c(N)c(C(=O)CSc2nc3ccccc3c(=O)n2CCCN2CCOCC2)c(=O)n(C)c1=O | -22.2
22 | C=CCNC(=O)c1cc(-c2ccc(Br)cc2)on1 | 1.88
23 | CN(C)CC(NC(=O)c1cccc(S(=O)(=O)Nc2ccc3c(c2)OCO3)c1)c1ccccc1 (centres unmarked) | -14.8
24 | O=C(Cc1cccs1)N1CCN(c2nc(-c3ccc(Cl)cc3)cs2)CC1 | -8.73

Row | Compound | hERG current change (%, negative = inhibition) at 10uM [%]
25 | O=C(NCc1ccco1)c1cnc2ccccn2c1=O | -3.03
26 | CN(C)CCNC(=O)c1cc2c(s1)-c1ccccc1OC2 | -67.2
27 | C/C=C/c1ccc(OCCCCN2CCC(C)CC2)c(OC)c1 | -68.1
28 | CCOC(=O)N1CCN(c2ccc(C(=O)c3ccccc3)cc2F)CC1 | -50.8
29 | OC(CNCCc1ccccc1)c1ccccc1 (centres unmarked) | -0.0558
30 | CN(Cc1nc2ccccc2c(=O)[nH]1)C(=O)c1ccccc1OCc1ccc(Cl)cc1 | -58.2
31 | CC(C)(C)NC(=O)CSC(=Nc1cccc(F)c1)NC#N | 8.94
32 | C=CCNC(=O)c1cn(CC)c2cc(N3CCN(C(=O)c4ccco4)CC3)c(F)cc2c1=O | -63.6
33 | O=C(CN1C(=O)NC2(CCCC2)C1=O)OCc1cc(=O)n2cc(Br)ccc2n1 | 0.0178
34 | CN(C)CCCNCC(=O)NN(c1ccccc1)c1ccccc1.O=C(O)C(=O)O | -17.4
35 | CN(CC(O)COc1ccccc1F)C1CCCCC1.Cl (centres unmarked) | 2.08
36 | Cn1c(=O)c2c(nc(CN3CCN(c4ccccc4)CC3)n2CCN2CCOCC2)n(C)c1=O | -21.7
37 | Cc1c(C(=O)N2CCC(C)CC2)cccc1[N+](=O)[O-] | 26.1
38 | CC(NCc1ccc(Cl)cc1Cl)C(O)c1ccccc1.Cl (centres unmarked) | -26.6
39 | COCC1CCCN(C(=O)c2ccc3oc(CCCc4ccccc4)nc3c2)C1 (centres unmarked) | -16.2
40 | CCOc1ccccc1-n1nnnc1SCC(=O)NCc1ccco1 | 5.25
41 | COc1ccc(CSc2nc3ccccc3c(=O)[nH]2)cc1F | 36.6
42 | COc1ccc(/C=C/C(=O)c2ccc[nH]2)c(OC)c1OC | -4.89
43 | CC(Oc1ccc(Cl)cc1Cl)C(=O)Nc1ncccn1 (centres unmarked) | -2.67
44 | CCN(CC)S(=O)(=O)c1ccc2c(c1)nc(SCC(=O)N1CCOCC1)n2-c1ccccc1OC | -31.1
45 | Cc1nonc1OCCCNc1ccc([N+](=O)[O-])cc1Cl | 9.59
46 | Cc1cccc(C)c1N(CC(=O)N(C)Cc1ccccc1)S(C)(=O)=O | 3.99
47 | CCCCc1ccc(-c2nc(N)n[nH]2)cc1 | 6.27
